These results are taken from PubChem BioAssay (EPA / NIEHS).

Molecules are shown by their SMILES. Records with an inconclusive call do not appear. The source holds several records for some structures; these can differ, active in one and inactive in another. Active and inactive are the calls of the source. How the source made its calls, unless noted: active means hit-call score of the fitted dose curve at least 0.9, where 1 is the maximum; inactive means score below 0.9.

As a reminder, the AC50 is the midpoint of the concentration-response curve, whichever way the signal moves.

Assay [1] concerns the target Bile acid receptor (Homo sapiens) (UniProt Q96RI1). The experiment in a line: OT_FXR_FXRSRC1_1440: Odyssey Thera (OT) 24-hour HEK293T Protein-Complementation Assay for Farnesoid X receptor/SRC-1 Co-activator (AID 2283384; active means hit-call score of the fitted dose curve at least 0.9, where 1 is the maximum). The essentials: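 Cell-based binding reporter: interaction of FXR with SRC-1 brings reporter fragments together, giving a fluorescence signal read 24 h after dosing of HEK293T cells.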

Assay [2] has as its target Retinoic acid receptor RXR-alpha (Homo sapiens) (UniProt P19793). In words: OT_NURR1_NURR1RXRa_0480: Odyssey Thera (OT) 8-hour HEK293T Protein Complementation Assay for Nurr1/retinoid X receptor (RXR) (AID 2283385; active means hit-call score of the fitted dose curve at least 0.9, where 1 is the maximum). The essentials: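 Compounds are applied to HEK293T cells carrying Nurr1 and RXRα linked to reporter fragments. After 8 h, fluorescence intensity reports heterodimer formation, with DMSO as baseline.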

For assay [3] the target is unchanged. In words: OT_NURR1_NURR1RXRa_1440: Odyssey Thera (OT) 24-hour HEK293T Protein Complementation Assay for Nurr1/retinoid X receptor (RXR) (AID 2283386; active means hit-call score of the fitted dose curve at least 0.9, where 1 is the maximum). The essentials:
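Measured as fluorescence from a reconstituted split reporter, this 24 h HEK293T complementation assay scores compound-induced gain of Nurr1/RXRα association relative to DMSO.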

The target in assay [4] is Peroxisome proliferator-activated receptor gamma (Homo sapiens) (UniProt P37231). In words: OT_PPARg_PPARgSRC1_0480: Odyssey Thera (OT) 8-hour Protein-Complementation Assay for Peroxisome Proliferator-activated Receptor Gamma / SRC-1 Co-activator (AID 2283387; active means hit-call score of the fitted dose curve at least 0.9, where 1 is the maximum;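 further: nuclear to cytoplasmic split Venus YFP fluorescence ratio reporting PPARg SRC-1 interaction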). The essentials:
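Read-out: 488 nm N/C fluorescence ratio from complemented Venus YFP fragments, ≥350 cells per image, gain-of-signal fitted against DMSO baseline. Fusions of PPARg/SRC-1 with IFP1/IFP2 expressed transiently in HEK293T; compounds applied 8 h.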

Assay [5] has the same target. In words: OT_PPARg_PPARgSRC1_1440: Odyssey Thera (OT) 24-hour Protein-Complementation Assay for Peroxisome Proliferator-activated Receptor Gamma/ SRC-1 Co-activator (AID 2283388; active means hit-call score of the fitted dose curve at least 0.9, where 1 is the maximum;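 further: nuclear to cytoplasmic ratio of reconstituted Venus YFP fluorescence in fixed imaged cells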). A digest of the protocol:
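Readout: nuclear-to-cytoplasmic 488 nm fluorescence ratio, ≥350 cells per image, 8 images per well, after 24 h compound exposure of HEK293T expressing PPARg/SRC-1 split-YFP fusions. Activity fitted in positive direction against DMSO.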

Read-out in assay [6]: Tumor necrosis factor receptor superfamily member 6 (Homo sapiens) (UniProt P25445)
In words: LTEA_HepaRG_FAS: Life Technologies and Expression Analysis (LTEA) Assay for Fas cell surface death receptor (FAS) using HepaRG (AID 2283447). Particulars: mRNA level, 48 h; actives raise or lower the signal. A digest of the protocol:
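Differentiated human HepaRG cells, pre-cultured 48 h, were exposed in duplicate for 48 h to 8-point half-log concentrations (top 100 uM, 0.5% DMSO) in serum-free induction medium; FAS mRNA measured by qRT-PCR, normalized to ACTB/GAPDH/POLR2A, bidirectional fit versus DMSO.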

Read-out in assay [7]: Fatty acid synthase (Homo sapiens) (UniProt P49327)
In words: LTEA_HepaRG_FASN: Life Technologies and Expression Analysis (LTEA) Assay for Fatty Acid Synthase (FASN) using HepaRG (AID 2283448). The following applies: mRNA level, 48 h; actives raise or lower the signal. The essentials: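 Transcript-level assay: HepaRG liver cells are treated for 48 h across an eight-point range topping at 100 uM, and FASN mRNA, normalized to three housekeeping genes, is compared with DMSO controls in both directions.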

Read-out in assay [8]: Cyclin D2 (CCND2), CCND2 (gene 894)
In words: LTEA_HepaRG_CCND2: Life Technologies and Expression Analysis (LTEA) Assay for Cyclin D2 (CCND2) using HepaRG (AID 2283449).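 Further: CCND2 transcript measured by TaqMan qRT-PCR and normalised to three housekeeping genes.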 The following applies: mRNA level, 48 h; actives raise or lower the signal. The essentials: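 Differentiated human HepaRG cells were exposed for 48 h in serum-free induction medium to eight half-log concentrations topping at 100 uM (0.5% DMSO vehicle). CCND2 mRNA was quantified by TaqMan qRT-PCR, normalised to ACTB, GAPDH and POLR2A, and fitted bidirectionally against DMSO.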

Read-out in assay [9]: catalase (CAT), CAT (gene 847)
The experiment in a line: LTEA_HepaRG_CAT: Life Technologies and Expression Analysis (LTEA) Assay for catalase (CAT) using HepaRG (AID 2283452). The following applies: mRNA level, 48 h; actives raise or lower the signal. A digest of the protocol:
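Differentiated HepaRG cells in serum-free induction medium were dosed 48 h in duplicate, eight half-log concentrations from 100 uM in 0.5% DMSO. Transcript measured by TaqMan qRT-PCR, normalised to ACTB/GAPDH/POLR2A, fitted bidirectionally against DMSO.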

Read-out in assay [10]: flavin-containing dimethylaniline monooxygenases 3 (FMO3), FMO3 (gene 2328)
The experiment in a line: LTEA_HepaRG_FMO3: Life Technologies and Expression Analysis (LTEA) Assay for flavin-containing dimethylaniline monooxygenases 3 (FMO3) using HepaRG (AID 2283453).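 On AC50: FMO3 transcript by TaqMan qRT-PCR normalized to ACTB GAPDH and POLR2A.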 Particulars: mRNA level, 48 h; actives raise or lower the signal. A digest of the protocol:
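HepaRG, 48 h exposure, 8-pt half-log series from 100 uM, 0.5% DMSO vehicle, duplicates; FMO3 transcript by Fluidigm TaqMan qRT-PCR, housekeeping-normalized; gain/loss fit vs DMSO.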

Read-out in assay [11]: Cytochrome P450 (CYP1A1), CYP1A1 (gene 1543)
In words: LTEA_HepaRG_CYP1A1: Life Technologies and Expression Analysis (LTEA) Assay for Cytochrome P450 (CYP1A1) using HepaRG (AID 2283454). Particulars: mRNA level, 48 h; actives raise or lower the signal. The essentials:
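qRT-PCR read-out: CYP1A1 transcript normalized to three housekeeping genes, fitted bidirectionally against 0.5% DMSO vehicle baseline. Human HepaRG cells, 48 h chemical exposure, 8-point half-log series topping at 100 uM.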

Read-out in assay [12]: CFLAR gene, CFLAR (gene 8837)
The experiment in a line: LTEA_HepaRG_CFLAR: Life Technologies and Expression Analysis (LTEA) Assay for CFLAR gene using HepaRG (AID 2283455). The following applies: mRNA level, 48 h; actives raise or lower the signal. A digest of the protocol: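 HepaRG cells were plated for 48 h, switched to serum-free induction medium, then exposed in duplicate for 48 h to 8 concentrations (top 100 uM, half-log steps, 0.5% DMSO). CFLAR mRNA was measured by qRT-PCR, normalized to ACTB, GAPDH and POLR2A.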

The nature of assay [13]: CEETOX_H295R_11DCORT: CeeTox H295R High-throughput Steroidogenesis Assay for 11-Deoxycortisol (11DCORT) (AID 2283432).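 On AC50: human adrenal H295R cells prestimulated with 10 µM forskolin for 48 h; 11-deoxycortisol secreted into the medium measured by LC-MS/MS.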 The following applies: actives raise or lower the signal. The essentials:
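H295R cells; 10 uM forskolin prestim 48 h; compound in 0.1% DMSO 48 h; media extracted with MTBE; 11-deoxycortisol by LC-MS/MS, 7-point standard curve; gain/loss vs DMSO baseline; viability by MTT in same wells.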

A short description of assay [14]: CEETOX_H295R_ANDR: CeeTox H295R High-throughput Steroidogenesis Assay for Androstenedione (ANDR) (AID 2283436). Particulars: actives raise or lower the signal. A digest of the protocol: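 H295R human adrenal cells (passages ≤10) were exposed to test chemicals for 48 h; androstenedione in medium was MTBE-extracted and quantified by HPLC-MS/MS against a 7-point standard curve. Bidirectional fitting used DMSO as baseline.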

The nature of assay [15]: CEETOX_H295R_CORTIC: CeeTox H295R High-throughput Steroidogenesis Assay for Corticosterone (CORTIC) (AID 2283437).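 Further: corticosterone secreted into medium quantified by mass spectrometry.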 Particulars: actives raise or lower the signal. The essentials:
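H295R cells were prestimulated 48 h with 10 uM forskolin, then exposed 48 h to test chemical in 0.1% DMSO. Medium corticosterone was MTBE-extracted and quantified by HPLC-MS/MS; bidirectional fit versus DMSO baseline.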

The nature of assay [16]: CEETOX_H295R_CORTISOL: CeeTox H295R High-throughput Steroidogenesis Assay for Cortisol (AID 2283438).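 Further: cortisol secreted into medium quantified by LC-MS/MS.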 Particulars: actives raise or lower the signal. The essentials: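 Human adrenocortical H295R cells (passage ≤10) received test chemicals for 48 h after forskolin priming. Secreted cortisol was measured by LC-MS/MS.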
A short description of assay [17]: CEETOX_H295R_DOC: CeeTox H295R High-throughput Steroidogenesis Assay for DOC (AID 2283439). Particulars: actives raise or lower the signal. A digest of the protocol: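 Secreted DOC was quantified from H295R media by HPLC-MS/MS after 48 h chemical exposure following 48 h forskolin (10 uM) prestimulation. Values were fitted in both directions relative to DMSO, the negative control and baseline.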

The nature of assay [18]: CEETOX_H295R_PROG: CeeTox H295R High-throughput Steroidogenesis Assay for Progesterone (PROG) (AID 2283442).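 Further: human H295R adrenal cells primed with 10 µM forskolin before dosing.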 Particulars: actives raise or lower the signal. A digest of the protocol:
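Progesterone read-out: HPLC-MS/MS on MTBE extracts of conditioned medium after 48 h chemical exposure of forskolin-primed (10 uM, 48 h) H295R cells. Gain or loss of signal was fitted relative to DMSO baseline.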

Read-out in assay [19]: Cyclin Dependent Kinase Inhibitor 1A (CDKN1A), CDKN1A (gene 1026)
In words: LTEA_HepaRG_CDKN1A: Life Technologies and Expression Analysis (LTEA) Assay for Cyclin Dependent Kinase Inhibitor 1A (CDKN1A) using HepaRG (AID 2283450). The following applies: mRNA level, 48 h; actives raise or lower the signal. The essentials: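 HepaRG, 48 h dosing, 8-pt half-log series from 100 uM top, 0.5% DMSO vehicle, duplicates. Readout: TaqMan qRT-PCR of CDKN1A transcript, housekeeping-normalized (ACTB, GAPDH, POLR2A). Up/down curve fit relative to DMSO.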

Read-out in assay [20]: Cyclin D1 (CCND1), CCND1 (gene 595)
The experiment in a line: LTEA_HepaRG_CCND1: Life Technologies and Expression Analysis (LTEA) Assay for Cyclin D1 (CCND1) using HepaRG (AID 2283451). Particulars: mRNA level, 48 h; actives raise or lower the signal. The essentials: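 qRT-PCR (Fluidigm 96.96 array) read-out of transcript level, housekeeping-normalized (ACTB/GAPDH/POLR2A). HepaRG cells, 48 h chemical exposure, 8-point half-log series from 100 uM, 0.5% DMSO vehicle; gain or loss relative to DMSO baseline.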

Chain of Retinoic acid receptor RXR-alpha (Homo sapiens) (P19793 whole entry, looked up, the tested form may be a part): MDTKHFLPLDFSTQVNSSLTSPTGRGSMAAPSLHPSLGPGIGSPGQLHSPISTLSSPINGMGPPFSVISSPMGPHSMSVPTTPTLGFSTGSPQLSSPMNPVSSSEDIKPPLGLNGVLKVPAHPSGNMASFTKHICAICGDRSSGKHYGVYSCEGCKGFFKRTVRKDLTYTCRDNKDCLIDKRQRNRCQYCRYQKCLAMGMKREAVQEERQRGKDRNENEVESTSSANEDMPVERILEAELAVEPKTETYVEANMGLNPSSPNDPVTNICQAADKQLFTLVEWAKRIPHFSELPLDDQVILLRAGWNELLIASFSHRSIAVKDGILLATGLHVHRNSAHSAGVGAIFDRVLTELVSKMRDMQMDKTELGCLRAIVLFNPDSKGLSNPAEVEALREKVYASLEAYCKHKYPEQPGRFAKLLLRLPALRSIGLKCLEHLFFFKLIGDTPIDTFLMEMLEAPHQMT
Chain of Peroxisome proliferator-activated receptor gamma (Homo sapiens) (P37231 whole entry, looked up, the tested form may be a part): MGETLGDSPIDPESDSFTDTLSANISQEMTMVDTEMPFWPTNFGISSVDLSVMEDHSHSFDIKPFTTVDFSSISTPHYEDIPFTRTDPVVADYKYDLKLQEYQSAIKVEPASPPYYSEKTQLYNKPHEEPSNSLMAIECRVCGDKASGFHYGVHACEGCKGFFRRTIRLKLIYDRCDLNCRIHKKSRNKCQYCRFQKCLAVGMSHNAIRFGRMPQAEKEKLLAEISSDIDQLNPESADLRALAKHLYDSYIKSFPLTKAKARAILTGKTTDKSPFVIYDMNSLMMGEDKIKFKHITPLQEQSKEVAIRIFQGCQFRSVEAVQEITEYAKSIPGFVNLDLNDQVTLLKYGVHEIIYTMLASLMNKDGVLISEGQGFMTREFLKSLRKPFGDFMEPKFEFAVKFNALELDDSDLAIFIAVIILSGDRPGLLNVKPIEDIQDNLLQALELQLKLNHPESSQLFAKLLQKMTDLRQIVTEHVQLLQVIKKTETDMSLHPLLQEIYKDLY
Chain of Fatty acid synthase (Homo sapiens) (P49327 whole entry, looked up): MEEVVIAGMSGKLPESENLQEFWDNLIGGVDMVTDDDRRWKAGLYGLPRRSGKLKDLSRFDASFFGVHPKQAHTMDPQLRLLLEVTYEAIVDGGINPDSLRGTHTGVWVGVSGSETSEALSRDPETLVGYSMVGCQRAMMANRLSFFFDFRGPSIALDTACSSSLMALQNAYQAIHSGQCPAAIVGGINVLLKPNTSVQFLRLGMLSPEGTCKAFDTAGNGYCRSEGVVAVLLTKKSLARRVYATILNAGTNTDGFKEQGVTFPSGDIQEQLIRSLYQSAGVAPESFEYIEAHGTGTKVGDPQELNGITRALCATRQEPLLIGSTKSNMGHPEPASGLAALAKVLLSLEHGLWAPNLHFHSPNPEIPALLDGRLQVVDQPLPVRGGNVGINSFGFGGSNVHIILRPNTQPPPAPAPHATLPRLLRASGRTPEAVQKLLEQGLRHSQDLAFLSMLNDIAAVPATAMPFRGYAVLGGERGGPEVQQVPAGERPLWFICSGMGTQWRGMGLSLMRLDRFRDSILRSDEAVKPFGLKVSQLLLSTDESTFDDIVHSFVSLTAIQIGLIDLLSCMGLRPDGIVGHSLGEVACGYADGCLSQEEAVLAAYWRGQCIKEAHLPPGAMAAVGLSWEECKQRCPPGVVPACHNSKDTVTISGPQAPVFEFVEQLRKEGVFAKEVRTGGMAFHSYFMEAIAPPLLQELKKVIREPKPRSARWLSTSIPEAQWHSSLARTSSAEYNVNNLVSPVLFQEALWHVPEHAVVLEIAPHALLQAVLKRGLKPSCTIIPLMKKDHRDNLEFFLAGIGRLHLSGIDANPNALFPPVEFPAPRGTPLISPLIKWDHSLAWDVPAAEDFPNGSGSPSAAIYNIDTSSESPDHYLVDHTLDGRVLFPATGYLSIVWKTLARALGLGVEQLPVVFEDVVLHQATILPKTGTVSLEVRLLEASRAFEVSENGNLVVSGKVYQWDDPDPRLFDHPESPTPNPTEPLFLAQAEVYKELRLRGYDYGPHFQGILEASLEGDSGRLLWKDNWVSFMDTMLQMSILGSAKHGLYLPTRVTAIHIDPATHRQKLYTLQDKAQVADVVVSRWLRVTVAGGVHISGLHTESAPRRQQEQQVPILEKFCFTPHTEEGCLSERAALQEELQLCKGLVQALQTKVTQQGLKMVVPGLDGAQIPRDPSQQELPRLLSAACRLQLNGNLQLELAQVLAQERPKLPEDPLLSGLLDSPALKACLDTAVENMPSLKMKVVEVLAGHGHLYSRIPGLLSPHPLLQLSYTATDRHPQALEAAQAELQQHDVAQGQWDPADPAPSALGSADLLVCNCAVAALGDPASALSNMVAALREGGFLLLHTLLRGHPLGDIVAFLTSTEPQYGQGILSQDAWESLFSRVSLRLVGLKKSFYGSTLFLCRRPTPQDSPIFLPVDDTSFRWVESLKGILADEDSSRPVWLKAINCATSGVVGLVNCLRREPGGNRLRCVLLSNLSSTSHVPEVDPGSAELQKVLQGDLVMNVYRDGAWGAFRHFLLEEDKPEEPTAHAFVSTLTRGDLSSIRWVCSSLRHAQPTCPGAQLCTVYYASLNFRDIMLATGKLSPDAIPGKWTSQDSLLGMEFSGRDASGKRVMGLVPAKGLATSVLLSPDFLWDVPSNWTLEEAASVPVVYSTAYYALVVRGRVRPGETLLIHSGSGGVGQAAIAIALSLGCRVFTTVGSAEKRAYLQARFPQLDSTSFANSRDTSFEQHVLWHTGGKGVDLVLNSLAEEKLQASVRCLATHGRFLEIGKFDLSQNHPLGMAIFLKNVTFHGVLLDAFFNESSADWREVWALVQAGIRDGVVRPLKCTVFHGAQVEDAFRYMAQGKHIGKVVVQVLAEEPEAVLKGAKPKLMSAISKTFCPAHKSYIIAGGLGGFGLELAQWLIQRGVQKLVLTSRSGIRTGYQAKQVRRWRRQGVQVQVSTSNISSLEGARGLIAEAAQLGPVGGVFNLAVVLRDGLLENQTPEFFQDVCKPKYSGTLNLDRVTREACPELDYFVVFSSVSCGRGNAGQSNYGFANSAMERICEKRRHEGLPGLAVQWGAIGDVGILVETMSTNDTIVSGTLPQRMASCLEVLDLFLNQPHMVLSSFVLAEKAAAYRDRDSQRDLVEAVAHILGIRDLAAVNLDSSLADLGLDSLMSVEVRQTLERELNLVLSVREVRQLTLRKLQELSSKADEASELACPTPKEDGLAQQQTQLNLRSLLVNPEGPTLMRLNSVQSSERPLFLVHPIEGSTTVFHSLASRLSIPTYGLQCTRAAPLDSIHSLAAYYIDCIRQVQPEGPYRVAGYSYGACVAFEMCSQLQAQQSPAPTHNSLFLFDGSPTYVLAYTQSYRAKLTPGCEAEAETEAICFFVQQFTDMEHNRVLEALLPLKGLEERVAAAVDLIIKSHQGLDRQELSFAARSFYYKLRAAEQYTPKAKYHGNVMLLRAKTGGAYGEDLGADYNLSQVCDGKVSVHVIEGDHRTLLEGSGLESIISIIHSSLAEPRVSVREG
Chain of Bile acid receptor (Homo sapiens) (Q96RI1 whole entry, looked up, the tested form may be a part): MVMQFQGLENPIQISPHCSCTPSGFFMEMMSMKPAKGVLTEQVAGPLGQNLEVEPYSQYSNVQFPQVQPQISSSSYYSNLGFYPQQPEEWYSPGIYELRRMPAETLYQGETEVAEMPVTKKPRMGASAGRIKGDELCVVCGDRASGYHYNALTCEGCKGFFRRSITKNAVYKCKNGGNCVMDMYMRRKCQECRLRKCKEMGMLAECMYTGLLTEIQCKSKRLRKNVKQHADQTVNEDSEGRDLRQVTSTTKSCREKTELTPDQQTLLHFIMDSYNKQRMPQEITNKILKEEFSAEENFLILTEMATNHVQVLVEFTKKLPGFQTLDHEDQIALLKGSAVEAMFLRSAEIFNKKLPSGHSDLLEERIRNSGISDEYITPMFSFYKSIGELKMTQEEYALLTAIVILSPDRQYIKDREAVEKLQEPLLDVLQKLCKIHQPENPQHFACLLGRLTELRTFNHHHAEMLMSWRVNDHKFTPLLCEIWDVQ

For `COc1cc(C(=O)NC2CCN(C)CC2)ccc1Nc1ncc2c(n1)N(C1CCCC1)CC(F)(F)C(=O)N2C`, the AC50 in assay [1] is 11 µM (active); in assay [2], 10.9 µM (active); in [3] it was 11 µM (active); in [6], 9.78 µM (active); in [7], 46.5 µM (active); in [9] it was 15.3 µM (active). For the same compound, the AC50 in [10] was 12.6 µM (active); in assay [11] it was 2.11 µM (active); in assay [12], 14.4 µM (active). For the same compound, the compound was called inactive in assay [4], in [5] and in assay [8].
Consider `O=C(Nc1ccc(Cl)cc1)Nc1ccc(Cl)c(Cl)c1`, for which the compound was classed as inactive in [1], in assay [3], in assay [4], in [5], in assay [14] and in [15]. Besides, the result in assay [16] and in assay [12] was inactive. The AC50 in assay [2] was 12.5 µM (active); in assay [13], 0.599 µM (active); in assay [17] it was 0.417 µM (active); in [18], 0.318 µM (active); in [6], 23.1 µM (active); in assay [7] it was 17.5 µM (active). In addition, the AC50 is 16.6 µM (active) in assay [9], 22.9 µM (active) in assay [10] and 27.7 µM (active) in assay [11].
For `CCCOC(=O)c1cc(O)c(O)c(O)c1`, the outcome in [1], in [2], in [3], in assay [4], in [5] and in assay [6] was inactive. Further, the result in assay [7], in [8], in [9] and in assay [12] was inactive. Besides, the AC50 in assay [11] is 10.1 µM (active).
For the compound `O=C(O)Cn1c(=O)n(Cc2ccc(Br)cc2F)c(=O)c2ccc(Cl)cc21`, the call in assay [1], in [2], in [3], in assay [4], in [5] and in assay [13] was inactive. In addition, the result in assay [14], in assay [15], in [16], in assay [17], in assay [6] and in assay [7] was inactive. For the same compound, the result in [8], in assay [19], in [20], in [9], in [10] and in [12] was inactive. Further, the figures for the AC50 in assay [5], in assay [18] and in assay [11] were 49.7 µM (active), 73.3 µM (active) and 87.8 µM (active), respectively.
